# Biological target: HBB
# Experiment: pooled miR-30 sensor sort-seq; sequence = guide strand
# Conditions: shRNA
# Note: reference of the scale not given here.
row,Sequence,sensor-assay potency score (higher = more potent)
1,ACCACCAACTTCATCCACGTTC,-1.74
2,AACTTCATCCACGTTCACCTTG,-0.552
3,ATCAGGAGTGGACAGATCCCCA,-1.55
4,TTCTTTGCCAAAGTGATGGGCC,-0.0247
5,TAGACCACCAGCAGCCTGCCCA,-0.865
6,TCTGATAGGCAGCCTGCACTGG,-0.723
7,TCACTCAGTGTGGCAAAGGTGC,-1.09

# Biological target: HBD
# Experiment: as above
# Conditions: shRNA
row,Sequence,sensor-assay potency score (higher = more potent)
1,ATTCCTTGCCAAAGTTGCGGGC,-0.495
2,TCAGCTGAGAAAAAGTGCCCTT,-0.0837
3,ACCACCAACTGCATCCACGTTC,-1.79
4,AGCCACACCAGCCACCACCTTC,-1.62
5,AATTCCTTGCCAAAGTTGCGGG,-0.612
6,ACTAAAGGCACCTAGCACCTTC,-0.765
7,TAGACCACCAGTAATCTGCCCA,-0.29
8,AACAGCATCAGGAGAGGACAGA,-1.5
9,ACACACACCAGCACATTGCCCA,-0.428
10,TTCACTTTGCCCCACAGGGCAT,-0.844

# Biological target: HBM
# Experiment: as above
# Conditions: shRNA
row,Sequence,sensor-assay potency score (higher = more potent)
1,AACACTGGATTAGCAGCGGAAA,-1.52
2,TCCACGTGCTGCACCGCCGCGC,-1.37
3,TTGGTGCTGGGGTACACCGTGA,-1.01
4,ATTAGCAGCGGAAAGTTGGCTG,0.235
5,TTGCACGGTGAACTCGTCCTGC,0.462
6,TGCGGGAAGTAGACCTTGGTGC,-0.583
7,TGAACTCGTCCTGCAGGTGGGA,-0.648
8,TTTGCACGGTGAACTCGTCCTG,0.188
9,TTGTCCACGTGCTGCACCGCCG,-1.46
10,TCAGGTCCCAGACCTGCGCGAT,-1.04
11,TGCACGGTGAACTCGTCCTGCA,-1.03
12,TGCATTTGCACGGTGAACTCGT,0.113

# Biological target: HBQ1
# Experiment: as above
# Conditions: shRNA
row,Sequence,sensor-assay potency score (higher = more potent)
1,TGGGCTCTGACTTGTGAGGAGC,-1.65
2,TAGGTCGTCCAGGCGCTCCACG,-1.23
3,TTACCAGCAGGCAGTGGCCCAG,-1.7
4,TTCCAGGGCCTCTGTCGTGTAG,-1.54
5,AAGTCTCCGGGGTAGTGCCGGG,-1.01
6,TAGACGCCGACGTTGCTGCCCA,-0.72
7,TGTCGTGTAGACGCCGACGTTG,-0.887
8,AAGTAGGTCTTCGTGGCGGGGA,-0.359
9,ATAACGTGGCTCAGGAACTTGT,-1.13
10,AGAAGTAGGTCTTCGTGGCGGG,-0.804

# From the OligoGym collection
